Counter-ions that a name gives are not always drawn.

Assay [1] concerns S. cerevisiae SK1 pCDA2-eGFP (USY613), sporulating. The experiment in a line: CDA2-GFP sporulation assay sensitivity score (z-score vs DMSO controls); higher = stronger inhibition of sporulation, active = hit call of the paper.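 Note: active if sensitivity score above 5.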
The test system of assay [2] is S. cerevisiae NKY1551 his4x/his4B, sporulating. The experiment in a line: HIS4 meiotic recombination assay sensitivity score (z-score vs DMSO controls); higher = stronger inhibition of sporulation/recombination, active = hit call of the paper.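 Note: active if sensitivity score above 5.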
Assay [3] has as its system S. cerevisiae AD1-9 (efflux-pump deficient), vegetative growth in YPD. The experiment in a line: growth sensitivity score (doubling time z-score vs DMSO controls); higher = slower growth, strongly negative scores also mark growth inhibition (complete suppression), active = hit call of the paper. In outline: (§1)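 Saccharomyces cerevisiae strains BY4741 and AD1-9 were seeded in rich medium in microtiter plates at an OD600 of 0.065. Compounds were added at a 1:100 dilution of DMSO stock. Optical density was read every 15 min for 24 hours on a Tecan GENios reader. Average doubling time was the time taken to reach a set generation point divided by generation number, and the growth sensitivity score was (compound mean − DMSO-control mean)/DMSO-control SD, using eight DMSO controls per experiment.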

Assay [4] relates to S. cerevisiae BY4741 (wild-type), vegetative growth in YPD. The assay is described as above. Put shortly: as §1

As for `CC(=O)[C@H]1CC[C@H]2[C@@H]3CCC4=CC(=O)CC[C@]4(C)[C@H]3CC[C@]12C` [Progesterone] (stock concentration (mM, diluted 1:100): 10), the “CDA2-GFP sporulation assay sensitivity score” value in assay [1] is 16.2 (active). Further, in assay [2], the “HIS4 meiotic recombination assay sensitivity score” value is 6.09 (active). For the same molecule, the growth sensitivity score is 112 (active) in assay [3] and 4.04 (active) in assay [4].
The matching figures for `CN(C)CCN(Cc1ccccc1)c1ccccn1` [Tripelennamine hydrochloride] (stock concentration (mM, diluted 1:100): 10): 0.92 (inactive), 8.14 (active), 0.66 (inactive) and 1.04 (inactive).
For `C#C[C@]1(O)CC[C@H]2[C@@H]3CCc4cc(O)ccc4[C@H]3CC[C@@]21C` [Ethynylestradiol] (stock concentration (mM, diluted 1:100): 10) the same measures were 6.44 (inactive), -1.32 (inactive), 229 (active) and 2.85 (active).
The matching figures for `CC(C)NCC(O)c1ccc(NS(C)(=O)=O)cc1` (centres undefined) [Sotalol hydrochloride] (stock concentration (mM, diluted 1:100): 8.8): -0.03 (inactive), -0.43 (inactive), -0.51 (inactive) and -1.04 (inactive).
On to `CN1CCC(=C2c3ccccc3CC(=O)c3sccc32)CC1` [Ketotifen fumarate] (stock concentration (mM, diluted 1:100): 8.9), for which the “CDA2-GFP sporulation assay sensitivity score” value in assay [1] is 4.44 (inactive). The “HIS4 meiotic recombination assay sensitivity score” value in assay [2] was 2.1 (inactive). Also, the values for the growth sensitivity score in assay [3] and in assay [4] were -0.77 (inactive) and 0.49 (inactive), respectively.
For `CC(C)(C#N)c1cc(Cn2cncn2)cc(C(C)(C)C#N)c1` [Anastrozole] (stock concentration (mM, diluted 1:100): 10) the same measures were 3.64 (inactive), 0.04 (inactive), -1.94 (inactive) and -0.82 (inactive).
The matching figures for `CC(=O)NCCCCCCNC(C)=O` [Hexamethylene bisacetamide] (stock concentration (mM, diluted 1:100): 10): 0.71 (inactive), -0.63 (inactive), 1.99 (inactive) and 1.69 (inactive).
In the case of `Cn1nnc2c(C(N)=O)ncn2c1=O` [Temozolomide] (stock concentration (mM, diluted 1:100): 10), the “CDA2-GFP sporulation assay sensitivity score” value in assay [1] was -0.1 (inactive). The “HIS4 meiotic recombination assay sensitivity score” value in assay [2] was -0.54 (inactive). For the same molecule, the growth sensitivity score in assay [3] was -0.09 (inactive); in assay [4], 1.92 (inactive).
With `O=C(O)/C=C/c1ccc(Cn2ccnc2)cc1` [Ozagrel hydrochloride] (stock concentration (mM, diluted 1:100): 8.6), in assay [1], the “CDA2-GFP sporulation assay sensitivity score” value was 0.27 (inactive). Besides, the “HIS4 meiotic recombination assay sensitivity score” value in assay [2] is 0.54 (inactive). For the same molecule, the growth sensitivity score in assay [3] is 0.64 (inactive); in assay [4], 2.72 (active).
The matching figures for `CN(C)CCC=C1c2ccccc2COc2ccccc21` [Doxepin] (stock concentration (mM, diluted 1:100): 10): 18.2 (active), 3.87 (inactive), 5.43 (active) and 1.16 (inactive).
As for `CN(C)CCC[C@@]1(c2ccc(F)cc2)OCc2cc(C#N)ccc21` [Escitalopram oxalate] (stock concentration (mM, diluted 1:100): 7.9), the “CDA2-GFP sporulation assay sensitivity score” value in assay [1] is 0.99 (inactive). Also, in assay [2], the “HIS4 meiotic recombination assay sensitivity score” value was 6.6 (active). Further, the growth sensitivity score was -1.47 (inactive) in assay [3] and 0.93 (inactive) in assay [4].
The matching figures for `CCCCC[C@H](O)/C=C/[C@H]1[C@H](O)CC(=O)[C@@H]1CCCCCCC(=O)O` [Prostaglandin E1] (stock concentration (mM, diluted 1:100): 10): 6.45 (inactive), 1.5 (inactive), 0.11 (inactive) and -0.67 (inactive).
Regarding `CC1(C)C[C@@H]1C(=O)N/C(=C\CCCCSC[C@H](N)C(=O)O)C(=O)O` [Cilastatin] (stock concentration (mM, diluted 1:100): 9.4), in assay [1], the “CDA2-GFP sporulation assay sensitivity score” value was -1.2 (inactive). Also, the “HIS4 meiotic recombination assay sensitivity score” value in assay [2] was -0.68 (inactive). The growth sensitivity score in assay [3] is -1.86 (inactive); in assay [4], -0.97 (inactive).
The matching figures for `CC(=O)[C@]1(O)Cc2c(O)c3c(c(O)c2[C@@H](O[C@H]2C[C@H](N)[C@H](O)[C@H](C)O2)C1)C(=O)c1ccccc1C3=O` [Idarubicin hydrochloride] (stock concentration (mM, diluted 1:100): 9.3): -0.06 (inactive), -2.94 (inactive), 174 (active) and 128 (active).
The matching figures for `C[C@H]1C[C@H]2[C@@H]3CCC4=CC(=O)C=C[C@]4(C)[C@@]3(Cl)[C@@H](O)C[C@]2(C)[C@@]1(O)C(=O)CO` [Beclomethasone] (stock concentration (mM, diluted 1:100): 10): 1.56 (inactive), -3.46 (inactive), 2.68 (active) and 0.52 (inactive).
Regarding `Cc1ncc([N+](=O)[O-])n1CC(C)O` (centres undefined) [Secnidazole] (stock concentration (mM, diluted 1:100): 10), in assay [1], the “CDA2-GFP sporulation assay sensitivity score” value was 0.94 (inactive). The “HIS4 meiotic recombination assay sensitivity score” value in assay [2] was 0.68 (inactive). For the same molecule, the growth sensitivity score in assay [3] was -0.44 (inactive); in assay [4] it was -0.7 (inactive).

Values taken from the supplement of paper PMC3414501.
